Luc counter – Kinase-Glo luciferase inhibition (counter-screen) | Q27757 | 0.28% of 200,000 active | Potency, µM (series often up to 38.3 µM), hits mostly inhibitors | Kinase-Glo luciferase, ATP luminescence, 8 min; further: nearly all actives have a fitted effect of over 60% in size
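Substrate mix (final 50 mM imidazole pH 7.2, 50 mM KCl, 7 mM MgCl2, 10 uM ATP, 0.01% Tween 20, 0.05% BSA) plus pin-tool compound, then Kinase-Glo detection mix; 8 min ambient, luminescence read.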
SMN2 splice enh – enhancers of SMN2 splice variant expression. Potency, µM (series often up to 46.1 µM), actives largely listed as activators. HEK293 SMN2-luciferase splicing reporter, luminescence, 30-36 h. 2.8% of 210,000 active; further: nearly all actives have a fitted effect of over 55% in size
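HEK293 cells carry an SMN2 minigene-luciferase reporter in which exon 7 inclusion puts luciferase in frame. Cells were seeded at 2000 cells/well, attached for 10-12 hours, then exposed to compounds for 30-36 hours at 37C before ONE-Glo luminescence.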
FLuc modulator – counter-screen for miR-21 project: firefly luciferase inhibitors or activators; purified FLuc, Km substrates, luminescence inhibition; P08659; Potency, µM (doses to about 57.5 µM), hits mostly inhibitors; 6.9% of 360,000 active; AID 588342; further: nearly all actives have a fitted effect of over 55% in size
Target sequence (P08659 whole entry, looked up): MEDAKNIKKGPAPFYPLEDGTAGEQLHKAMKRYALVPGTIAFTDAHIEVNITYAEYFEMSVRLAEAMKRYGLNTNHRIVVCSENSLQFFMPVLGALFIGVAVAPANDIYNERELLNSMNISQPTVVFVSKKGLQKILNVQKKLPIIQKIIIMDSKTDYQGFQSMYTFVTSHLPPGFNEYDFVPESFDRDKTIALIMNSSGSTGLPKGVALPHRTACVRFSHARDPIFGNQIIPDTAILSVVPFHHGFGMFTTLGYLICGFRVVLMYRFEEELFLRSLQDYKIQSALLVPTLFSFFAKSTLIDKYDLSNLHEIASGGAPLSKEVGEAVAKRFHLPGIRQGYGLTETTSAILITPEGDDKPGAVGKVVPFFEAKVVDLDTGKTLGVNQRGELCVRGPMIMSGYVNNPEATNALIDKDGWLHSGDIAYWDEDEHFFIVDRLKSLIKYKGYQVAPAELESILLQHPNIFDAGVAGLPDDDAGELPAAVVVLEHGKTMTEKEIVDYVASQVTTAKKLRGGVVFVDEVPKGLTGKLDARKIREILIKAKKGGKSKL
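Biochemical qHTS of compounds, final roughly 60 µM downward over six points, against 10 nM purified firefly luciferase using Km concentrations of substrates (10 uM D-luciferin, 10 uM ATP) in Tris acetate pH 7.5 buffer; luminescence output.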
ELG1 genotox – inducers of genotoxicity in HEK293T ELG1-luciferase cells; HEK293T ELG1-luciferase reporter, luminescence, 16 h; Potency, µM (top dose mostly 46 µM), most hits filed as activators; 1.3% of 330,000 active; further: nearly all actives have a fitted effect of over 60% in size
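Genotoxic stress is detected as increased luminescence from luciferase-tagged ELG1 in HEK293T cells, measured with ONE-Glo after a 16 hr treatment at 37 °C.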
Rab9 prom act – activators of Rab9 promoter; Huh7 Rab9 promoter-luciferase reporter, luminescence, 24 h; Potency, µM (titrated, usually from 9.22 µM), usual class: activators; 2.8% of 320,000 active; AID 485297; further: nearly all actives have a fitted effect of over 60% in size
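Huh7 reporter line, Rab9 promoter upstream of luciferase. Compound exposure 24 h at 37 °C in reduced-serum medium with 10% FBS. Read-out: luminescence.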
NPC1 prom act – NPC1 promoter activation; Huh7 NPC1 promoter luciferase reporter, 24 h; Potency, µM (series often up to 9.22 µM), usual class: activators; 2.4% of 320,000 active; AID 485313; further: nearly all actives have a fitted effect of over 60% in size
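NPC1 promoter–luciferase Huh7 cells; 24 h compound; luminescence.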
Large screens that a line does not name were inactive. Most compounds without a hit are left out; they make up all but 7.5% or so of the library. The call rests on the fitted dose curve; in most records, active means well fitted curve in the direction sought with a large enough effect; inconclusive means small, poorly fitted or top-dose-only effect, or another doubt; inactive means no such curve, though single readings can be large; an effect the other way counts as inactive or inconclusive.

COc1cccc(Nc2ncnc3nc[nH]c23)c1	SMN2 splice enh 13µM, FLuc modulator 19µM, Rab9 prom act inconclusive, NPC1 prom act inconclusive
COc1cc(N=C(N)N=C(N)N)c2ncccc2c1	none (no result: FLuc modulator, ELG1 genotox, Rab9 prom act, NPC1 prom act)
Cc1ccc(NC(=O)c2cn3c4c(ccc(Cl)c4c2=O)OC(C)C3)c(C)c1 (centres undefined)	none (no result: Luc counter, SMN2 splice enh, ELG1 genotox, Rab9 prom act, NPC1 prom act)
COC(=O)c1ccc(C(NC(=O)OCc2ccccc2)/C(=C/[C@@H](C)C(=O)NCC2CC2)c2cccnc2)cc1 (some centres undefined)	none (no result: FLuc modulator, ELG1 genotox, Rab9 prom act, NPC1 prom act)
C(=C\c1nc(-c2cccnc2)no1)/c1ccccc1	FLuc modulator 4.8µM, Rab9 prom act inconclusive (no result: SMN2 splice enh)
CCN1CCN(Cc2ccc(NC(=O)c3cc(NC(=O)c4cc(C)on4)cc(OC)c3)cc2C(F)(F)F)CC1	FLuc modulator inconclusive, ELG1 genotox inconclusive (no result: Luc counter, SMN2 splice enh)
Cc1ccc(O)c(-c2cc(C(=O)Nc3cccnc3)[nH]n2)c1	FLuc modulator 5.36µM, ELG1 genotox inconclusive, Rab9 prom act 2.24µM, NPC1 prom act 2.82µM (no result: Luc counter, SMN2 splice enh)
CCCc1nc2oc3ccccc3c(=O)c2c(=O)n1-c1ccccc1	ELG1 genotox inconclusive (no result: Luc counter, SMN2 splice enh)
COc1ccc(S(=O)(=O)Nc2ccc3c(c2)C(=O)N([C@H](C)CO)C[C@H](C)[C@@H](CN(C)C(=O)Nc2ccccc2)O3)cc1	none (no result: Luc counter, SMN2 splice enh, FLuc modulator, Rab9 prom act, NPC1 prom act)
COc1ccc(/C=C2\CC/C(=C\c3ccc(OC)c(OC)c3)C2=O)cc1OC	FLuc modulator 1.2µM
Cc1cc(Cl)ccc1OCC(=O)Nc1cccc(S(=O)(=O)NC2=NCCCCC2)c1	FLuc modulator 13µM (no result: Luc counter, SMN2 splice enh)
CC(=O)Oc1ccc2c(c1)CCC1C2CC[C@]2(C)C(OC(C)=O)CCC12 (some centres undefined)	none (no result: FLuc modulator, ELG1 genotox, Rab9 prom act, NPC1 prom act)
C/C(=N\NC(=O)c1ccc2c(c1)OCO2)c1ccco1	Luc counter inconclusive, SMN2 splice enh 13µM, FLuc modulator 9.5µM, Rab9 prom act 0.79µM, NPC1 prom act inconclusive
O=C(NCCc1ccc(F)cc1)N[C@@H](Cc1ccccc1)C(=O)O	none (no result: Luc counter, SMN2 splice enh)
CN1CCN(c2ccc(NC(=O)c3ccc(-c4ccc(Br)cc4)o3)cc2)CC1	FLuc modulator inconclusive
Cc1ccc(-c2cc(-c3ccccc3)no2)c(O)c1	FLuc modulator 0.17µM, ELG1 genotox 0.37µM, Rab9 prom act 2µM, NPC1 prom act 3.2µM (no result: SMN2 splice enh)
Cc1ccc(OCCOc2ccc(Cl)cc2Cl)c([N+](=O)[O-])n1	FLuc modulator 17µM, ELG1 genotox inconclusive, NPC1 prom act inconclusive
Cc1ccc(NC(=O)CSc2nnc3[nH]c(=O)cc(-c4ccccc4)n23)cc1Cl	FLuc modulator 0.67µM (no result: Luc counter, SMN2 splice enh, ELG1 genotox, Rab9 prom act, NPC1 prom act)
CC(C)(C)c1cc(NC(=O)C2CCCO2)no1 (centres undefined)	SMN2 splice enh inconclusive, FLuc modulator 15µM, ELG1 genotox inconclusive, NPC1 prom act inconclusive
O=C(CNC(=O)c1cccs1)NCC(=O)OCC(=O)c1ccccc1	none (no result: Luc counter, SMN2 splice enh)
COc1ccc(C(=O)N=c2sc3c(C)ccc(OC)c3n2C)cc1	Luc counter 12.6µM, SMN2 splice enh 3.98µM, FLuc modulator 0.601µM, ELG1 genotox 0.461µM, Rab9 prom act inconclusive, NPC1 prom act inconclusive
COc1cccc(-n2c(SCC(N)=O)nc3c([nH]c4ccccc43)c2=O)c1	SMN2 splice enh 13µM
N#Cc1ccc(-c2ccccc2)nc1SCC(=O)c1cccc(Cl)c1	none
COc1ccc(S(=O)(=O)N2Cc3ccccc3CC2C(=O)Nc2nccs2)cc1OC (centres undefined)	SMN2 splice enh 13µM, FLuc modulator inconclusive, ELG1 genotox 5.8µM
O=C(Nc1sc2c(c1C(=O)O)CCCC2)c1cccs1	SMN2 splice enh inconclusive, FLuc modulator 17µM
Cc1nc(-c2cccc(NC(=O)c3ccco3)c2)cs1	FLuc modulator inconclusive (no result: Luc counter, SMN2 splice enh)
COC(=O)c1sccc1NC(=O)Nc1ccc(C)cc1C	none (no result: Luc counter, SMN2 splice enh)
O=S(=O)(c1ccc(Nc2ccc(-c3ccc4c(c3)OCCO4)nn2)cc1)N1CCCC1	FLuc modulator 5.4µM
O=C(Nc1ccc2c(c1)CCC2)c1ccc(Br)o1	SMN2 splice enh 12.6µM, FLuc modulator 6.75µM, ELG1 genotox 6.51µM, Rab9 prom act 3.16µM, NPC1 prom act 3.55µM
COc1ccccc1OCC(=O)Nc1cccc(S(=O)(=O)NC2=NCCCCC2)c1	none (no result: Luc counter, SMN2 splice enh)
COc1ccccc1Nc1cc(C(=O)NC2CCCC2)c2ccccc2n1	FLuc modulator 12µM (no result: Luc counter)
Cc1ccc2nc(-c3ccc(NC(=O)CSCC(=O)O)cc3)sc2c1	FLuc modulator 1.7µM, ELG1 genotox inconclusive, Rab9 prom act 2.8µM, NPC1 prom act 4µM (no result: Luc counter, SMN2 splice enh)
C=CCn1c(-c2ccc(N)cc2)nc2ccccc21	SMN2 splice enh inconclusive, FLuc modulator 11µM, ELG1 genotox 18µM, Rab9 prom act inconclusive
Cc1ccccc1C(=O)Nc1cccc(C(=O)N/N=C/c2ccc3c(c2)OCO3)c1	FLuc modulator 3µM, Rab9 prom act inconclusive (no result: Luc counter, SMN2 splice enh)
O=C(O)c1cc(Cl)cc(Cc2cc(Cl)cc(C(=O)O)c2O)c1O	none (no result: FLuc modulator, ELG1 genotox, Rab9 prom act, NPC1 prom act)
CCOC(=O)CNC(=O)CSc1nnc(NC(=O)c2ccc(S(=O)(=O)N3CCOCC3)cc2)s1	FLuc modulator inconclusive (no result: Luc counter, SMN2 splice enh)
Clc1ccc(-c2cn3cc(Br)ccc3n2)cc1Cl	SMN2 splice enh 2.2µM, FLuc modulator 0.21µM, ELG1 genotox 0.82µM, Rab9 prom act 2.2µM, NPC1 prom act 4µM
CCCc1nc2oc3ccccc3c(=O)c2c(=O)n1-c1ccc(C)cc1	ELG1 genotox inconclusive, Rab9 prom act inconclusive (no result: Luc counter, SMN2 splice enh)
O=C(O)c1ccc(Oc2nc3ccccc3s2)cc1	SMN2 splice enh inconclusive (no result: FLuc modulator, ELG1 genotox, Rab9 prom act, NPC1 prom act)
O=C(Nc1ccc2c(c1)OCO2)c1ccc(COc2ccc3c(c2)CCC3)o1	SMN2 splice enh 11.2µM, FLuc modulator 19µM, ELG1 genotox inconclusive, Rab9 prom act 3.98µM, NPC1 prom act inconclusive
